The list is not random: actives were taken first. Their share in the collection is about 4%.
CF NFkB block – blocks PAF-induced NF-kB reporter in cystic fibrosis cells | inhibition, % at 5 µM | KKLEB NF-kB-GFP reporter, GFP fluorescence overnight | AID 588850 | hit rate 0.86% among 360,000;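 active means at least 50% inhibition at 5 µM, scaled per plate between neutral and stimulator controls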;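 further: PAF is a Pseudomonas aeruginosa culture filtrate used as stimulus; plate controls were PAF-stimulated DMSO wells for no effect and unstimulated DMSO wells for full effect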
HIF-2a block – HIF-2a inhibition. 786-0 RCC cells HIF-2a reporter, luciferase luminescence, overnight. inhibition, % at 18.8 µM. hit rate 0.72% among 360,000. AID 624352;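 active means inhibition of the luminescence signal of 40% or more relative to plate controls, in a single-dose primary screen at 18.75 µM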
Peg3 promoter – reduces Peg3 promoter-driven luciferase expression in HeLa | HeLa PEG-Prom luciferase reporter, luminescence, overnight | inhibition, % at 20 µM | hit rate 1.7% among 360,000;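 active means inhibition of at least 50% at 20 µM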
TROY NFkB inh – blocks TROY-dependent signaling in reporter cells. Q293 LMP1-TROYcd NF-kB luciferase reporter, 4 h. inhibition, % at 10 µM. hit rate 0.98% among 360,000. AID 1347056;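 active means compounds whose plate-normalised and pattern-corrected inhibition of the luciferase reporter signal at the single screening dose is 50% or more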
TWEAK Fn14 block – TWEAK-Fn14 signaling inhibition; inhibition, % at 10 µM; hit rate 2% among 360,000; AID 1159606; TWEAK-stimulated Fn14 reporter cells, luciferase luminescence, 8 h; in the data active means inhibition above about 50%
KKLEB cytotox – CF airway cell cytotoxicity counter-screen | KKLEB CF airway cells viability, ATPlite luminescence, overnight; hits give low values; cells stimulated with P. aeruginosa culture filtrate | activity change (cytotoxicity), % at 5 µM | hit rate 0.36% among 360,000 | AID 602141;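 active means corrected activity change at or below -50% at 5 µM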
* = called active by the depositor; x = no result shown; ! = not active in a repeat.

SMILES	CF NFkB block	HIF-2a block	Peg3 promoter	TROY NFkB inh	TWEAK Fn14 block	KKLEB cytotox
Cc1cc(Cl)ccc1OC(C)C(=O)Nc1ccc(C(=O)Nc2ccccc2C(=O)O)cc1 (stereo not given)	26	25	14	57*	37	-9
CC(=O)N(Cc1c(C)nn(-c2ccccc2)c1Cl)c1ccc(Cl)cc1	18	29	22	6	5	-10
C=CCn1c(-c2ccc(OC)cc2)nc2ccccc21	15	-156	-141	x	57*	4
Cc1cccc(CN2CCN(C3CN(Cc4ccc([N+](=O)[O-])cc4)S(=O)(=O)C3)CC2)c1 (stereo not given)	-6	5	19	2	-15	-3
C#CCNC(=O)C[C@@H]1C[C@@]2(C(=O)OC)CC(C)(C)CC=C2N(CCCCCCCC)C1=O	x	5	x	x	x	x
CCc1ccc(C(=O)Nc2nc(C)cs2)s1	-6	56*	-108	14	63*	-2
CCc1nc2ccc(C(=O)NC3CCN(Cc4ccccc4)CC3)cn2c1N(C)Cc1cc2ccccc2s1	31	-4	94*	36	29	-8
COc1ccc(S(=O)(=O)N2CCN(C(=O)CCSc3ccccc3)CC2)cc1	-11	-14	-14	-16	5	-2
Cc1ccccc1-c1cc2nc(NCCN3CCNC3=O)n(C)c(=O)c2s1	11	-49	-14	-31	-7	-3
CCC(=O)Nc1ccc2nc(C3CC3)n(Cc3ccc(C(C)(C)C)cc3)c(=O)c2c1	11	-224	-213	75*	66*	-12
COC(=O)c1cc(Cl)c(NC(=O)c2cc3ccccc3o2)cc1OC	-22	-161	-134	x	54*	-4
CC(=O)NCCc1ccc(S(=O)(=O)N2CCCC2)cc1	6	10	26	1	82*	-1
COc1ccc(-c2noc(CCC(=O)O)n2)cc1	14	24	8	4	17	14
O=C(Nc1nc2cc3c(cc2s1)OCO3)c1ccco1	-26	-11	20	56*	90*	-11
CC(C)(C)N1C(=O)c2ccccc2NC(=O)C1C(=O)NCCOc1ccccc1 (stereo not given)	x	3	x	x	x	x
O=C(Nc1ccc(CN2CCOCC2)cc1)c1ccc(Br)o1	-15	-153	-211	-49	3	-6
COc1ccc(CN2C(=NC(=O)CCc3ccccc3)SC3CS(=O)(=O)CC32)cc1 (stereo not given)	-10	9	35	0	2	11
C=CC[C@H](CC(=O)NCCO)C(=O)NC[C@@H](OC(=O)[C@H](CC=C)CC(=O)OC(C)(C)C)c1ccccc1	-25	10	8	7	7	3
Cc1ccc(S(=O)(=O)N2CCOCC2)cc1NC(=O)COc1ccc(C(=O)c2ccccc2)cc1	2	-11	61*	46	33	-15
CC(=O)c1ccc(OCc2cc(C(=O)N(C)C(C)c3ccon3)no2)cc1 (stereo not given)	6	-9	7	-6	84*	-3
N=c1c2c(-c3ccccc3)c(-c3ccccc3)n(Cc3ccco3)c2ncn1CCO	9	37	93*	-19	-13	-17
Cc1cc(CNC(=O)COc2ccc(F)cc2F)c2ccccc2n1	2	-16	-22	4	4	8
CCCCCCN1CCN(C2CN(Cc3ccc([N+](=O)[O-])cc3)S(=O)(=O)C2)CC1 (stereo not given)	1	2	10	12	-6	10
COc1ccc(Cc2[nH]n3c(=O)cc(C(C)C)nc3c2-c2ccccc2)cc1	9	22	52*	34	15	-6
Cc1ccc(C(C(=O)NC(C)(C)C)N(Cc2cccs2)C(=O)c2ccc3c(c2)OCCO3)cc1 (stereo not given)	15	15	28	24	24	8
SMILES	CF NFkB block	HIF-2a block	Peg3 promoter	TROY NFkB inh	TWEAK Fn14 block	KKLEB cytotox
CC(=O)c1ccc(-n2c(CCC(=O)O)ccc2-c2ccc(C)cc2)cc1	-19	-4	-1	-33	19	5
COc1ccc(CN(C(=O)c2oc3cc(C)ccc3c2C)C2CCS(=O)(=O)C2)cc1OC (stereo not given)	-16	7	5	1	-2	-6
OCC[C@@H]1C[C@H](O)[C@@H](O)[C@]2(OCc3ccc(CO)cc32)O1	-6	5	6	-13	2	2
O=C(NCCCc1ccccc1)c1cccc(Br)c1	14	-113	-90	-43	-25	-9
CN(C)S(=O)(=O)c1cccc(NC(=S)NC23CC4CC(CC(C4)C2)C3)c1	-3	19	27	9	62*	13
COc1cccc(C(c2c(NC(=O)c3ccco3)sc(C)c2C)N2CCOCC2)c1 (stereo not given)	-2	-22	-10	36	82*	6
Cc1cccc(C)c1Nc1nnc(SCC(=O)Nc2cc(S(=O)(=O)N3CCCCC3)ccc2Cl)s1	-8	19	17	25	12	0
O=C(N/N=C/c1ccccc1O)C1CC(=O)N(c2ccc(F)cc2)C1 (stereo not given)	0	5	52*	9	17	-1
CCCc1nnc(NC(=O)CS(=O)(=O)c2ccc(C)cc2)s1	-4	7	15	-17	-2	1
O=S(=O)(NC1c2cccc3cccc(c23)C1N1CCNCC1)c1ccc(Cl)cc1 (stereo not given)	24	11	77*	-13	-46	-19
O=C(O)CCCN1C(=O)/C(=C\C(Cl)=C\c2ccccc2)SC1=S	-27	94*	108*	26	102*	-13
C=CCOc1cccn2c(N(C=O)Cc3ccc(OC)cc3)c(CC)nc12	9	2	15	8	-1	-2
COc1cccc(NC(=O)CN(C)C(=O)CSc2nc(C)cc(C)n2)c1	7	10	8	-6	-2	5
O=C(O)CCC(=O)c1ccc2c(c1)OCCO2	-2	-26	-27	-13	-30	6
Cn1c(N)c(C(=O)CSc2nnc(C3CC3)n2N)c(=O)n(C)c1=O	-11	6	8	-8	7	1
CC[N+]1(C)CCC(O)(c2ccc(OC)cc2)C(C(=O)c2ccc(OC)cc2)C1 (stereo not given)	50*	14	103*	-13	11	-20
O=C(NC1CCCCC1)c1sc(=S)n2c1[nH]c(=O)c1ccccc12	50	4	29	60*	-12	-26
COc1ccc(CNS(=O)(=O)c2cc3c4c(c2)C(C)C(=O)N4CCC3)cc1 (stereo not given)	-16	10	1	8	1	8
O=S(=O)(Nc1nc2ccccc2nc1Nc1ccc2c(c1)OCO2)c1ccc(F)cc1	48	-6	8	58*	61*	-48
Cc1cc(C)c(S(=O)(=O)/N=C2/C=C(Sc3ncn[nH]3)C(=O)c3ccccc32)cc1C	77*	68*	106*	59*	94*	-59*
Nc1nc2ccccc2n1/N=C/c1ccc(-c2ccccc2)o1	22	-214	-161	-23	53*	-21
O=C(O)C1CCCCC1C(=O)N1CC=C(c2ccccc2)CC1 (stereo not given)	8	27	-25	68*	80*	0
CCOC(=O)c1c(C)[nH]c(C(=O)COC(=O)CNC(=O)C2CCCCC2)c1C	-5	-11	-41	69*	10	8

Source: PubChem BioAssay
